Laboratory results as given in PubChem BioAssay.

target: Neurogenic locus notch homolog protein 2 (Homo sapiens) (UniProt Q04721); experiment: Notch2 binders on small-molecule microarrays, primary screen, biochemical, small-molecule microarray, 635 nm fluorescence, stem cell growth factors (AID 1073); details: Notch2 binding, higher = more signal
Sequence (Q04721 whole entry, looked up): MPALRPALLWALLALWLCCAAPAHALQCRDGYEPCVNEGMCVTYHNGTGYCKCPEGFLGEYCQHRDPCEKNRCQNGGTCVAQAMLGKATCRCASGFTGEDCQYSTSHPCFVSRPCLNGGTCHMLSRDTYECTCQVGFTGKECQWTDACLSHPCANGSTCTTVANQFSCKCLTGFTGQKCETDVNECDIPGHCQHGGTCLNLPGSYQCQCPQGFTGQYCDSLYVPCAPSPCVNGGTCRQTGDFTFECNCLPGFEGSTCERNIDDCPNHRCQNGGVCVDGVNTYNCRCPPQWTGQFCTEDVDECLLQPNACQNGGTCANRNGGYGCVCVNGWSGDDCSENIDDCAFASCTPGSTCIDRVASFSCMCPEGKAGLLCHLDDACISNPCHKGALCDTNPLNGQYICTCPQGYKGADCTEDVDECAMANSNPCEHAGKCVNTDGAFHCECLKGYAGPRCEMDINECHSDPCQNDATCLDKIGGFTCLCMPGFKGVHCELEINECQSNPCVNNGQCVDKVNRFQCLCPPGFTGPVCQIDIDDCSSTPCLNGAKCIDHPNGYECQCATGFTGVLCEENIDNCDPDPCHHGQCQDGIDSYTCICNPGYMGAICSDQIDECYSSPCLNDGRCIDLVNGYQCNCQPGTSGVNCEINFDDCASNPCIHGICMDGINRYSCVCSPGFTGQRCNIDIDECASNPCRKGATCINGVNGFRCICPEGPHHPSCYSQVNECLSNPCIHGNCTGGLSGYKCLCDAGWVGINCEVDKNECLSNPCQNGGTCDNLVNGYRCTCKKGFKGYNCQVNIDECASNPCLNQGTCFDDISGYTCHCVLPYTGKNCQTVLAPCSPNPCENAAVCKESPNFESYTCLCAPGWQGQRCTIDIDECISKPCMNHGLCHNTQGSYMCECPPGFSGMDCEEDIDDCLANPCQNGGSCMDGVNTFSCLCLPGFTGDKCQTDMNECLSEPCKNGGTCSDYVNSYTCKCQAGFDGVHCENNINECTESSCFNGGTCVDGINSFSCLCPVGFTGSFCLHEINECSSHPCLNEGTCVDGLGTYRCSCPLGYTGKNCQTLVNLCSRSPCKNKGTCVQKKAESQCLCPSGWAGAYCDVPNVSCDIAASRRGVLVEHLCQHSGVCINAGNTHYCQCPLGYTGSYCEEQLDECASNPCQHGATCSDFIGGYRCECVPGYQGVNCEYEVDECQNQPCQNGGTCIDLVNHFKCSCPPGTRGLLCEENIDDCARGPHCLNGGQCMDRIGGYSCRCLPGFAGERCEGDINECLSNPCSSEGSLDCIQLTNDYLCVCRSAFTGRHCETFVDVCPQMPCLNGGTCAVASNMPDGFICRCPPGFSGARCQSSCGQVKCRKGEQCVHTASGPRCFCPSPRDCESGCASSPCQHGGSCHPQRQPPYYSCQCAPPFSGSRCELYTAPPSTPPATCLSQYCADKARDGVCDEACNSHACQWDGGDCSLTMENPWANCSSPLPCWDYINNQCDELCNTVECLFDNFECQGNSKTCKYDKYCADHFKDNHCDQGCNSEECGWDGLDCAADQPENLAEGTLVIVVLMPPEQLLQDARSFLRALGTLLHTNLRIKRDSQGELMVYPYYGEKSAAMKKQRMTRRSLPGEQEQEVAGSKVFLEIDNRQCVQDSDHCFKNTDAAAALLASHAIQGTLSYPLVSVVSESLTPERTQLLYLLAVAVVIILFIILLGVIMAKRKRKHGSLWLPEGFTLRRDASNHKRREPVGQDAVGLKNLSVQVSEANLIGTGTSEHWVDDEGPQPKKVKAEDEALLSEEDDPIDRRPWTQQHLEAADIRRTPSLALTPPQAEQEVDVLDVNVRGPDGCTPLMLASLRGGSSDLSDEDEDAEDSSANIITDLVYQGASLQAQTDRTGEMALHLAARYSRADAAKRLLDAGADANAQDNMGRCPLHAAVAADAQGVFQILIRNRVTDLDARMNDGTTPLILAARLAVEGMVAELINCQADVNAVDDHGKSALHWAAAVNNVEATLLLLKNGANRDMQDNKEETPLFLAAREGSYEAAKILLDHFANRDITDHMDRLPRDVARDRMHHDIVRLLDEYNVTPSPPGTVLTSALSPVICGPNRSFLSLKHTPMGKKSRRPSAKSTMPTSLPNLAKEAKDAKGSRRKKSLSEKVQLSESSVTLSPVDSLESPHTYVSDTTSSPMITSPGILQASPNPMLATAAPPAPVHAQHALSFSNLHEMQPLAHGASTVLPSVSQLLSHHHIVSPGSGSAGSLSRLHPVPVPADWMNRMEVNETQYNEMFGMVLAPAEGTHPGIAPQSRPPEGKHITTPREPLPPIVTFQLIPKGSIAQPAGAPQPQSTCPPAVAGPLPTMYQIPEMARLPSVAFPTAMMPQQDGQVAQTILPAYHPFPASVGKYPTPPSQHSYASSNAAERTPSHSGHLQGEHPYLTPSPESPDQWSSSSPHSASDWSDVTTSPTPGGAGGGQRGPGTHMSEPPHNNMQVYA

First: COc1ccc(NC(=O)O[C@H]2[C@H](OC(=O)c3cc4ccccc4[nH]3)[C@@H](OC(=O)c3cc4ccccc4[nH]3)[C@@H](OC)O[C@@H]2CO)cc1
Second: COCCOC(=O)N1C(=O)[C@@]2(c3cc(C#CCCO)ccc31)[C@H](c1ccc(OCCO)cc1)N1[C@H](c3ccccc3)[C@H](c3ccccc3)OC(=O)[C@H]1[C@@H]2C(N)=O
The composite z-score of the first is lower: 0.23 for the first, 1.16 for the second.

First: C=C(CCCC)C(=O)CC[C@H](OC(=O)c1cccnc1)c1ccc(OCCO)cc1
Second: C=C(CCCC)/C(=C/C[C@H](OC(C)=O)c1ccccc1OCCO)c1cnc2ccccc2c1
The composite z-score of the first is lower: -0.65 for the first, 0.3 for the second.

Going from `C=CCN1C(=O)[C@]2(Cc3ccccc3)N=C(c3ccc(OCCCO)cc3)O[C@@H]2c2ccccc21` to `C=CCN1Cc2ccccc2[C@@H]2OC(c3ccc(OCCCO)cc3)=N[C@]2(CCS(=O)(=O)c2ccccc2)C1=O`, the composite z-score rises from 1.35 to 1.55.

First: CC(=O)NCCCC[C@@H]1NC(=O)[C@H]2C[C@@H](C(=O)NCCCCCNC(=O)CS)[C@@H](c3ccc(O)cc3)N2C1=O
Second: NCCCCCCNC(=O)[C@H]1C[C@H]2C(=O)N[C@@H](Cc3ccccc3)C(=O)N2[C@H]1c1cccc(OCCO)c1
The composite z-score of the first is lower: -0.886 for the first, 0.427 for the second.

Going from `C=CCC(OC(C)=O)[C@@H]1[C@@H](N(Cc2cc3ccccc3o2)C(=O)Cc2ccc(OC)cc2)c2cc(OCCCO)ccc2N1C(=O)c1ccc2ccccc2c1` (stereo not given in full) to `C=CCC(OC(C)=O)[C@@H]1[C@@H](N(Cc2ccc(-c3cccc(C(F)(F)F)c3)o2)C(=O)c2cccc3ccccc23)c2cc(OCCCO)ccc2N1C(=O)Cc1ccc2ccccc2c1` (stereo not given in full), the composite z-score rises from -0.709 to -0.35.

Compared with `CC(c1ccccc1)C(O)C1C=CC2C(=O)N(c3ccccc3)C(=O)C2N1Nc1ccccc1` (stereo not given), `CN1C(=O)C2C=CC(C(O)C=Cc3ccc([N+](=O)[O-])cc3)N(Nc3ccccc3)C2C1=O` (stereo not given) is lower in composite z-score: 1.55 for the first, 1.25 for the second.

Compared with `COc1ccc([C@H]2C[C@H]3C(Br)=C[C@@]2(CO)C(=O)[C@]32CO2)cc1`, `CC(=O)Nc1cc(Br)ccc1C(=O)NCc1ccccc1` is higher in composite z-score: 0.269 for the first, 0.359 for the second.

First: CCCCN1CC=CC23O[C@@H]4/C=C\CCCOC(=O)C4[C@H]2C(=O)N(CCCCCO)[C@@H]3C1=O (stereo not given in full)
Second: O=C1OCCC=C[C@H]2OC34C=CCN(CCN5CCOCC5)C(=O)[C@H]3N(CCCCCO)C(=O)[C@@H]4C12 (stereo not given in full)
The composite z-score of the first is lower: -0.901 for the first, -0.419 for the second.

Going from `COc1ccc([Si](C)(C)[C@@H]2[C@@H](CCn3cc(CCO)nn3)O[C@]3(C(=O)N(Cc4cccc(N5C(=O)c6cccc7cccc5c67)c4)c4ccccc43)[C@H]2C)cc1` to `COc1ccc([Si](C)(C)[C@@H]2[C@@H](CCn3cc([C@H](O)c4ccccc4)nn3)O[C@]3(C(=O)N(Cc4cccc(N5CCC5=O)c4)c4ccccc43)[C@H]2C)cc1`, the composite z-score falls from 0.275 to -0.205.

Going from `CCCCCN1CC=CC23O[C@@H]4C=CCOC(=O)[C@@H]4[C@H]2C(=O)N(C(C)CO)[C@@H]3C1=O` (stereo not given in full) to `CC(C)CN1C(=O)[C@@]2(c3ccc([N+](=O)[O-])cc3)CC(=O)N(C3CCCCC3)[C@@H]2c2ccc(CO)cc21`, the composite z-score rises from -0.825 to -0.649.

Going from `CCOC(=O)C1=C[C@@H](C(C)C)N(S(=O)(=O)c2ccc(C)cc2)[C@H]1c1ccccc1F` to `CC(C)NC(=O)[C@@H]1c2ccccc2C(=O)N(C(C)C)[C@H]1c1ccc(CO)cc1`, the composite z-score falls from 1.65 to -0.78.

Going from `CS(=O)(=O)CCOC(=O)C1=CC(CCCO)=CC(C2CC2)N(Cc2cc3c(cc2Br)OCO3)C=C1C(=O)OCCS(C)(=O)=O` (stereo not given) to `COC(=O)[C@@]1(Cc2ccc(OC)cc2)[C@H]2c3cc(C(=O)N4CCCC4)n(CCc4ccc(O)c(O)c4)c3C[C@H]2CN1C(=O)c1ccccc1`, the composite z-score rises from 0.6 to 1.33.

First: Cc1c(NC(=O)/C(C#N)=C/c2cccc([N+](=O)[O-])c2)c(=O)n(-c2ccccc2)n1C
Second: COC(=O)[C@@]1(CCC(=O)OC(C)(C)C)N=C(c2ccc(OCCCO)cc2)O[C@H]1c1ccccc1
The composite z-score of the first is higher: 1.01 for the first, 0.124 for the second.

Going from `C=CCNC(=O)[C@@H]1[C@H]2C(=O)O[C@H](c3ccccc3)[C@H](c3ccccc3)N2[C@H](c2ccc(OCCO)cc2)[C@@]12C(=O)N(C(=O)OCCOC)c1ccc(C#CCC(C(=O)OC)C(=O)OC)cc12` to `COCCOC(=O)N1C(=O)[C@@]2(c3cc(C#CC4=CCCCC4)ccc31)[C@H](c1ccc(OCCO)cc1)N1[C@H](c3ccccc3)[C@H](c3ccccc3)OC(=O)[C@H]1[C@@H]2C(=O)N1CCc2cc(OC)c(OC)cc2C1`, the composite z-score rises from 1.1 to 1.43.

Compared with `C#CCN1[C@H](/C=C/C2CC2)[C@H](Cc2ccccc2)OC(=O)[C@@H]1Cc1ccccc1`, `O=C(NC1CC1)[C@@H]1c2ccccc2C(=O)N(C2Cc3ccccc3C2)[C@H]1c1ccc(CO)cc1` is higher in composite z-score: -0.343 for the first, 1.01 for the second.

Going from `COc1ccccc1CN1C(=O)c2ccccc2[C@@]2(Cc3ccccc3N(CCCN(C)C)C2=O)[C@@H]1c1ccc(CO)cc1` to `O=C(NCCN1CCOCC1)[C@@H]1c2ccccc2C(=O)N(Cc2cc(C(F)(F)F)cc(C(F)(F)F)c2)[C@H]1c1ccc(CO)cc1`, the composite z-score falls from 0.137 to -1.28.

First: O=C(O)[C@@]1(CCS(=O)(=O)c2ccccc2)N=C(c2ccc(OCCCO)cc2)O[C@H]1c1ccccc1
Second: C=CCN(Cc1ccccc1)C(=O)C(c1cccs1)N(C(=O)/C=C\C(=O)O)c1ccc(CCOCCO)cc1 (stereo not given)
The composite z-score of the first is higher: 0.604 for the first, -1.84 for the second.

In the case of `Cc1ccc(S[C@]2(C(=O)NCC(C)C)CC(=O)N(Cc3cc(C(F)(F)F)cc(C(F)(F)F)c3)[C@@H]2c2ccc(CO)cc2)cc1`, the composite z-score is reported as -0.598.
